40 compounds from PubChem BioAssay (Tox21) can be followed below.

Records with an inconclusive call do not appear. Entries that show only a call come without a potency. Active and inactive are the calls of the source. Calls follow the shape of the dose curve; as a rule, active = well fitted cell-killing curve with a large enough effect in the repeat runs; inconclusive = weak or mixed curves, or effect the other way; inactive = no such curve, though single readings can be large or run the other way.

The assay in a line: qHTS assay to identify small molecule antagonists of the vitamin D receptor (VDR) signaling pathway - cell viability counter screen (AID 743225). Also: nearly all actives have a fitted effect of over 50% in size. To be noted: VDR-bla HEK293T viability, CellTiter-Glo luminescence, 16 h; series mostly up to 61 µM. An excerpt:
U.S. Tox21 Program National Center for Advancing Translational Sciences [NCATS] NIH Chemical Genomics Center [NCGC] U.S. Environmental Protection Agency [EPA] National Institutes of Environmental Health Sciences [NIEHS] National Toxicology Program [NTP] U.S. Food and Drug Administration [FDA] Tox21 Assay Overview: The vitamin D receptor (VDR), a member of nuclear hormone receptor superfamily, plays a critical role in calcium homeostasis and bone metabolism. It is also involved in cell differentiation and growth, and thrombogenicity. To identify the compounds that inhibit VDR signaling, the VDR-UAS-bla HEK 293T cell line (Invitrogen, Carlsbad, CA, USA) containing a beta-lactamase reporter gene under the control of an upstream activator sequence (UAS) was used to screen the Tox21 10K compound library. The cytotoxicity of the Tox21 compound library against the VDR-bla cell line was tested in parallel by measuring the cell viability using CellTiter-Glo assay (Promega, Madison, WI) in the same wells.
Tox21 Assay Protocol Summary: VDR-bla cells were dispensed at 2,000 cells/5 uL of assay medium per well into black wall/clear-bottom 1536-well plates using a Multidrop Combi (Thermo Fisher Scientific, Waltham, MA) dispenser. After the assay plates were incubated at a 37C and 5% CO2 for 4 h, 23 nL of compounds dissolved in DMSO, positive controls or DMSO only was transferred to the assay plate by a Pintool station (Kalypsys, San Diego, CA), followed by addition of 1 uL of 1-alpha, 25-Dihydroxy Vitamin D3 (3 nM, final concentration in the wells) using a Bioraptr Flying Reagent Dispenser (FRD) workstation (Beckman Coulter, Indianapolis, IN). The plates were incubated at 37C and 5% CO2 for 16 h, and then 1 uL of LiveBLAzerTM B/G FRET substrate was added using a Bioraptr FRD. The plates were incubated at room temperature for 2 h and fluorescence intensity was measured by an Envision plate reader (PerkinElmer, Shelton, CT). For cell viability readout that measures cytotoxicity, 3 ul/well of CellTiter-Glo reagent was added into the assay plates using a Bioraptr FRD. After 30 min incubation at room temperature, the luminescence intensity in the plates was measured using a ViewLux plate reader (PerkinElmer).
Background: qHTS replaces the single test concentration by a dilution series.
As for `C=C(C)C(=O)OCCOc1ccccc1`, the Potency result is “inactive”.

Turning to `O=C(O)Cn1c(C(=O)Nc2nc(-c3ccccc3Cl)cs2)cc2ccccc21`, the Potency result is “inactive”. For `O=C(O)C(c1ccc(Cl)cc1)c1ccc(Cl)cc1`, the Potency result was “inactive”. For the compound `O=C=NC1CCC(CC2CCC(N=C=O)CC2)CC1` (stereo not given), the Potency entry is “inactive”. Under `NCc1ccccc1` stands “inactive”; under `O=c1[nH]cnc2ccccc12`, “inactive”; under `CCCCCOC(=O)c1ccc(O)cc1`, “inactive”. Regarding `C=Cc1c(C)c2cc3[nH]c(cc4nc(cc5nc(cc1[nH]2)C(C)=C5CCC(=O)O)C(CCC(=O)O)=C4C)c(C)c3C=C`, the Potency entry is “inactive”. Take `NC1CCN(c2nc3c(cc2F)c(=O)c(C(=O)O)cn3-c2ccc(F)cc2F)C1` (stereo not given): the Potency result is “inactive”. Under `CC(O)C1CCCCC1` (stereo not given) stands “inactive”; under `O=C(c1ccc(O)cc1)c1ccc(O)cc1`, “inactive”; under `O=C(CCN1CCN2CCCC2C1)N1c2ccccc2Sc2ccc(Cl)cc21` (stereo not given), “inactive”. Under `CC(C)CCCCCCOC(=O)c1ccc(C(=O)OCCCCCCC(C)C)c(C(=O)OCCCCCCC(C)C)c1` stands “inactive”; under `NCCCN(CCO)CCO`, “inactive”. Under `CC(C)(C)C1CCCCC1O` (stereo not given) stands “inactive”; under `CCCCCCCCN(C)C`, “inactive”. For `FC(F)(F)C(F)(F)C(F)(F)C(F)(F)C(F)(F)C(F)(F)CCI`, the Potency entry is “inactive”. As to `NCCCOCCOCCOCCCN`, the Potency result is “inactive”. In the case of `CC(=O)N(CC(=O)N(C)C)c1ccccc1`, the Potency entry was “inactive”. Regarding `O=C(/C=C/c1ccc(O)c(O)c1)O[C@@H]1C[C@](O)(C(=O)O)C[C@@H](O)[C@H]1O`, the Potency result was “inactive”.

Consider `CCN(CC)C(C)CN1c2ccccc2Sc2ccccc21` (stereo not given), for which the Potency entry was “inactive”. Under `CCN(CC)CCNC(C(=O)OCCC(C)C)c1ccccc1` (stereo not given) stands “inactive”. Under `CCN(CC)CCc1nc(-c2ccccc2)no1` stands “inactive”. On to `COCCO`, for which the Potency entry was “inactive”. As to `CCOc1cc(OCC)c(C(=O)CCC(=O)O)cc1OCC`, the Potency entry was “inactive”. For `CCOc1ccc2[nH]cc(C(=O)NCc3ccccc3)c(=O)c2n1`, the Potency entry is “inactive”. With `Oc1ccc(Sc2ccc(O)cc2)cc1`, the Potency entry is “inactive”. Under `CCC(=O)OC(C)(C)C1CC=C(C)CC1` (stereo not given) stands “inactive”; under `CC(C)(C)c1ccc(OCC2CO2)cc1` (stereo not given), “inactive”. Under `COc1ccccc1OC(=O)Oc1ccccc1OC` stands “inactive”; under `CCCCCc1ccc(N)cc1`, “inactive”; under `Nc1nc(CC(=O)O)cs1`, “inactive”. Under `CC(C)(C)c1ccc(S)cc1` stands “inactive”; under `CC1=CCC(C(C)C)C=C1` (stereo not given), “inactive”; under `Cn1c(=O)c2c(ncn2CC(O)CO)n(C)c1=O` (stereo not given), “inactive”. `Cn1c(NCCN(CCO)CCCc2ccc([N+](=O)[O-])cc2)cc(=O)n(C)c1=O`: the Potency entry is “inactive”. Under `CN(C)CC[C@@H](c1ccc(Br)cc1)c1ccccn1` stands “inactive”.

Turning to `COC(Cc1ccccc1)OC`, the Potency entry is “inactive”. Under `CCOC(=O)C1=C(C)NC(C)=C(C(=O)OC)C1c1cccc([N+](=O)[O-])c1` (stereo not given) stands “inactive”; under `CC1(C)[C@H]2CC[C@]1(C)[C@H](O)C2`, “inactive”.
